Compounds with a hit are over-represented: about 2.9% of the library has one in this group of screens.
Rango dissoc inh – qHTS Assay for Inhibitors of RanGTP induced Rango (Ran-regulated importin-beta cargo) - Importin beta complex dissociation. Biochemical FRET Rango-importin beta, RanGTP-induced dissociation. Snurportin-1 (Homo sapiens) + GTP-binding nuclear protein Ran (Homo sapiens) + Importin …. Potency, µM (series often up to 46.1 µM), without a hit: at the highest dose activity change, negative = inhibition. actives 0.071% (n = 340,000); also: potency is read from the fitted curve at half-maximal effect; % of control where 0% means no effect; nearly all actives have a fitted effect of over 45% in size
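Compounds preincubate 5 min with complex of recombinant Rango and importin beta in PBS with 1 mM DTT. Ran (0.6 uM) loaded with 2 mM GTP plus 0.2 uM RCC1 starts dissociation; FRET is recorded 45 min later.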
PTAP TSG101 blk – qHTS Assay for Iinhibitors of HIV-1 Budding by Blocking the Interaction of PTAP/TSG101; Potency, µM (titrated, usually from 115 µM), inactives show top-dose activity change, negative = inhibition, most hits filed as inhibitors; AID 493005, 2010; Fluorescence polarization, FITC-PTAP peptide / Tsg101 binding; 340,000 tested, under 10 active; Tumor susceptibility gene 101 protein (Homo sapiens), Q99816; active = well fitted inhibition curve with a large enough effect in the main read-out, with a control signal flat, not every such curve was filed as active; inconclusive = small, poorly fitted or top-dose-only effect, or effect the other way, or a change in a side signal; inactive = no such curve, though single readings can be large or run the other way; also: potency is read from the fitted curve at half-maximal effect; % of control where 0% means no effect
Target sequence (Q99816 whole entry, looked up): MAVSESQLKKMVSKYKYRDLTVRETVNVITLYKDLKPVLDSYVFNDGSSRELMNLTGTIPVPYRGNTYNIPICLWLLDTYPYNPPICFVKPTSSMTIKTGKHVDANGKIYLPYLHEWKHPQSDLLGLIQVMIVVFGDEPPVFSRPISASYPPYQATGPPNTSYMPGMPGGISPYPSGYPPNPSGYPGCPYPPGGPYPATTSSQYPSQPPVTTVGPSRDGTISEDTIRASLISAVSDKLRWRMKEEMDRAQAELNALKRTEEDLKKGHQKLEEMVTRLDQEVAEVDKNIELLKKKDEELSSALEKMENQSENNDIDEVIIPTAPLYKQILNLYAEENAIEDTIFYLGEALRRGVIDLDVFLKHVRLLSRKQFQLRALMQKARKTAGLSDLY
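Compounds were pin-transferred onto Tsg101 binding domain (10 uM final) in HEPES pH 7.5 buffer, then FITC-PTAP peptide was added at 50 nM final. After 20 min at RT, polarization reported peptide displacement across a qHTS concentration series.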
MmCpn inh – Inhibitors of TCP-1 ring complex (TRiC) of Methanococcus maripaludis (MmCpn): qHTS; Chaperonin Mm-Cpn (Methanococcus maripaludis); purified Mm-Cpn ATPase, ADP Transcreener TR-FRET; Potency, µM (titrated, usually from 76.9 µM), without a hit: at the top dose activity, negative = inhibition, most hits filed as inhibitors; actives 0.031% (n = 330,000); AID 504842, 2011; active = well fitted inhibition curve with a large enough effect; inconclusive = small, poorly fitted or top-dose-only effect; also: potency is read from the fitted curve at half-maximal effect; % is scaled to controls: 0 for no effect and ±100 for the full control effect; nearly all actives have a fitted effect of over 80% in size
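ATPase read-out: TR-FRET ADP immunoassay (anti-ADP Eu cryptate vs ADP-d2), ex 320 nm, em 590/665 nm; signal drops as ADP forms. Enzyme 25 nM, ATP 10 uM, 30 min at 37°C after 10 min compound preincubation.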
D3 antag – qHTS of D3 Dopamine Receptor Antagonist: qHTS | actives 2.5% (n = 360,000) | D3R cells, DiscoveRx beta-arrestin luminescence, antagonist mode; hits give low values | max response, negative = inhibition, % | D(3) dopamine receptor (Homo sapiens), P35462; in the data active = max response below about -50%; inconclusive = no clear call, values can overlap the other calls; also: % is scaled to controls: 0 for no effect and ±100 for the full control effect
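Cells plated overnight at 1500 cells/well, then exposed to library compounds with dopamine controls for 90 minutes at 37 degrees C. DiscoveRx reagent added for 30–60 minutes at room temperature; luminescence read, quantitative HTS format.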
Rango complex inh – qHTS Assay for Inhibitors of Rango (Ran-regulated importin-beta cargo) - Importin beta complex formation; Importin subunit beta-1 (Homo sapiens), Q14974; Rango CFP/YFP FRET sensor + importin beta, 45 min; Potency, µM (top dose mostly 92.2 µM), without a hit: at the highest dose inhibition of complex formation; actives 0.031% (n = 340,000);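 also: potency is read from the fitted curve at half-maximal effect; 0% = DMSO wells and 100% = buffer wells lacking importin beta; nearly all actives have a fitted effect of over 15% in size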
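FRET biosensor (snurportin 1 IBB flanked by EYFP and cerulean), 50 nM, with compound 5 min, then 0.125 microM importin beta in PBS, 1 mM DTT, 0.02% Tween-20, 0.1% BSA. CFP/YFP ratio read after 45 min at room temperature; pre-read flags interference.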
D3 ag – qHTS of D3 Dopamine Receptor Agonist: qHTS; max activation, %; actives 0.58% (n = 410,000); D(3) dopamine receptor (Homo sapiens), P35462; D3R DiscoveRx beta-arrestin cells, luminescence, 90 min; in the data active = max activation above about 30%; also: 0% is about no effect
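Agonist-mode cell screen: cells plated at 1500/well and incubated overnight at 37 °C, then exposed to library compounds for 90 min at 37 °C. Detection reagent was added for 30–60 min at room temperature, and luminescence was read.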
Active calls of the source: *; ? = inconclusive; . = no result shown. Unless noted, calls follow the shape of the full dose curve.

SMILES	Rango dissoc inh	PTAP TSG101 blk	MmCpn inh	D3 antag	Rango complex inh	D3 ag
CC1(C(=O)NCc2cccs2)Cc2c(-c3ccc(C(N)=O)cc3)ccnc2O1 (stereo unspecified)	.	.	.	-71*	.	-8
OCc1cn(-c2ccccc2)nc1-c1ccc2c(c1)OCCO2	-6%	-3%	-3%	28	-2%	1
O=S(=O)(Nc1ccc(N=Nc2ccccc2)cc1)c1ccccc1	-3%	0%	0%	-52*	3%	-12
CCN1CCC(O)(/C=C/c2ccc(C(C)C)cc2)C(C(=O)/C=C/c2ccc(C(C)C)cc2)C1 (stereo unspecified)	-24%	-2%	.	-66*	5%	-9
COc1ccc2nc(N(CCN(C)C)C(=O)c3ccc(C(=O)c4ccccc4)cc3)sc2c1	1%	2%	2%	-15	2%	0
CCn1cc(C(=O)N(C)Cc2ccc(OC(F)F)cc2)c(=O)c2ccc(C)nc21	-10%	0%	1%	13	0%	3
CCOc1ccc(-n2c(SCC(=O)Nc3cc(C)ccc3C)nc3c([nH]c4ccccc43)c2=O)cc1	.	.	.	.	.	-9
CCOc1ccc(N(CC(=O)Nc2ccc(C)c(C)c2)S(=O)(=O)c2c(C)noc2C)cc1	29%	-2%	-1%	-66*	-6%	-13
CN1C(=O)/C(=C2\SC(N3CCCCCC3)=NC2=O)c2ccccc21	22%	-12%	-2%	-67*	0%	2
CN(CCCNC(=O)c1cccn2c(=O)c3ccccc3nc12)Cc1ccccc1	?	-8%	2%	-56*	?	-57
CCN1CCN(Cc2ccc(NC(=O)Nc3ccccc3Cl)cc2)CC1	-2%	0%	-29%	-61*	-3%	-15
COc1cccc(-c2nc(SCC(=O)N3CCc4ccccc43)c3c(=O)n(C)c(=O)n(C)c3n2)c1	.	.	.	.	.	-2
CCCn1c(COc2cccc(C)c2)nc2ccccc21	.	.	.	.	.	41*
CCOC(=O)c1c(C)oc2nc(C)nc(NCc3cccc(OC)c3)c12	.	.	.	.	.	14
CCOc1cccc(OCCOCCN2CCCC2)c1	-11%	-6%	1%	?	0%	-17
COC(=O)C1=C(C)N(Cc2ccccc2)C(=NCc2ccc(OC)cc2)N[C@H]1c1ccc(Br)cc1	.	.	1%	.	.	.
CN(CCOc1ccc(Cl)cc1)Cc1cccc(S(=O)(=O)N(C)C)c1	-8%	-2%	0%	-5	5%	47*
Cc1cccc(C)c1NC(=O)CSc1n[nH]c(=O)n1C1CC1	2%	-10%	1%	0	2%	0
Cc1ccc(NC(=O)COC(=O)c2ccc3c(c2)OCCO3)cc1S(=O)(=O)N1CCOCC1	1%	-2%	-2%	4	0%	-3
COc1ccc(-c2cnnc(N/N=C/c3ccc(O)c(OC)c3)n2)cc1	-19%	-5%	-1%	13	-1%	32*
COc1cc(OC)cc(-c2nc3ccccc3c(=O)n2OC(=O)c2ccc(C)c(C)c2)c1	9%	-2%	-17%	109	3%	30*
COc1ccc(F)cc1S(=O)(=O)Nc1ccc2c(c1)CCCN2C(=O)c1cccs1	.	.	.	.	.	7
O=C(NS(=O)(=O)c1ccc2c(c1)OCCO2)c1ccccc1	-9%	-18%	5%	-85*	-2%	2
COc1cccc(N=Nc2ccc(O)c3ncccc23)c1	-4%	-2%	?	-110*	1%	-29
COc1cccc(C(=O)OC(C)CN2CCCC2)c1 (stereo unspecified)	22%	0%	1%	-6	-1%	-2
SMILES	Rango dissoc inh	PTAP TSG101 blk	MmCpn inh	D3 antag	Rango complex inh	D3 ag
CCN1CCCC1CNC(=O)CCNC(=O)c1cc(OC)c(OC)c(OC)c1 (stereo unspecified)	-14%	-2%	2%	18	2%	7
COC(=O)c1ccc(Oc2nc3c(c(=O)n(C)c(=O)n3C)n2C(C)C)cc1	.	.	.	.	.	1
CCC(C)(C)NC(=O)C1CCC(CNS(=O)(=O)c2ccc3c(c2)CC(C)N3C(C)=O)CC1 (stereo unspecified)	.	.	.	.	.	12
COc1ccccc1-c1nnc2sc(COc3ccc(Cl)cc3)nn12	-1%	-8%	4%	-52*	3%	1
COc1cc(CNCCN2CCOCC2)ccc1OCc1ccc(Cl)cc1Cl	-1%	0%	1%	-64*	5%	0
Cc1ccc(CNc2oc(-c3ccc(COc4ccc(C)cc4)o3)nc2C#N)cc1	.	.	.	.	.	8
COCc1ccc(O)c2ncccc12	12%	-6%	0%	-78*	0%	-26
CN(CCC(=O)Nc1ccc2c(c1)OCO2)Cc1ccccc1	10%	-5%	-9%	-73*	1%	-31
COc1ccc(CN2CCCC(C(=O)N3CCCC3)C2)c(OC)c1 (stereo unspecified)	7%	-3%	0%	-10	10%	-15
COc1cccc(OCc2cc(C(=O)N3CCN(c4ccccc4O)CC3)no2)c1	0%	-5%	1%	6	0%	7
C[C@H](NC(=O)c1[nH]cnc1C(=O)Nc1ccc(CNC(=O)OC(C)(C)C)cc1)C(=O)OCc1ccccc1	5%	-8%	1%	42	0%	80*
C[C@H]1CN([C@@H](C)CO)C(=O)CCCn2cc(nn2)CO[C@@H]1CN(C)C(=O)Nc1ccc(C(F)(F)F)cc1	.	.	.	-10	.	10
Cc1ccccc1C(=O)NC1CCN(CC(=O)Nc2ccccc2Cl)CC1	13%	0%	0%	12	-2%	-6
O=C(NC(=O)N1CCN(c2cccc(Cl)c2)CC1)c1ccccc1	-11%	-2%	1%	-72*	0%	-25
Cc1ccc(N(C)S(=O)(=O)c2cccc(C(=O)NCC(c3ccco3)N3CCCC3)c2)cc1 (stereo unspecified)	0%	0%	3%	-69*	2%	-21
CSc1ccc(N2CCN(CCCNC(=O)Nc3ccccc3F)CC2)cc1	1%	-3%	2%	?	4%	31*
CCCCN(C=O)c1c(CC)nc2c(OCCn3cccc3)cccn12	.	.	.	-82*	.	-13
O=C(CN1C(=O)CCn2nc(-c3ccccc3)cc21)NCc1ccc(F)cc1	.	.	.	.	.	-13

Compound activity from PubChem.
